Among the data in PubChem BioAssay (EPA / NIEHS) are outcome and AC50 values, retold here.

Each structure is given as a SMILES string. Inconclusive results are not listed. Active and inactive are the calls of the source. How the source made its calls, unless noted: active means hit-call score of the fitted dose curve at least 0.9, where 1 is the maximum; inactive means score below 0.9.

A short description of test [1]: APR_HepG2_CellCycleArrest_1hr: Apredica 1-hour HepG2 Assay for Cell Cycle Arrest (AID 2282666). The note with it: high-content imaging, actives raise or lower the signal. The essentials:
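HepG2 cells exposed for 1 h to 0.39–200 uM compound (0.5% DMSO). Fixed, Hoechst-stained nuclei imaged by ArrayScan; DNA content quantified by Cell Cycle analysis; bidirectional fit against DMSO.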

Test [2] is described as follows: ACEA_ER_80hr: ACEA Biosciences xCELLigence Real-Time Cell Analysis on Estrogen Receptor Agonism for Proliferation (AID 2282667; active means hit-call score of the fitted dose curve at least 0.9, where 1 is the maximum). To be noted: T47D proliferation, impedance (xCELLigence), 80 h. The essentials:
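Real-time impedance growth kinetics of human T-47D breast cells read 80 h after dosing, gain-of-signal fitted relative to DMSO. Compounds: 1:4 serial series, top final concentration 100 uM, n = 2.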

Test [3] is described as follows: APR_HepG2_CellLoss_1hr: Apredica 1-hour HepG2 Assay for Cell Loss (AID 2282668).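 Further: curves fitted both ways against DMSO so gain or loss of cells counts.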 The note with it: high-content imaging. The procedure, abridged: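 HepG2 cells were treated for 1 h with compound at 0.39–200 uM, in duplicate, in 0.5% DMSO. After formaldehyde fixation, Hoechst 33342-stained nuclei were imaged on an ArrayScan to count cells. Data were fitted bidirectionally versus DMSO.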

Test [4] in a line: APR_HepG2_MicrotubuleCSK_1hr: Apredica 1-hour HepG2 Assay for Microtubule CSK Stabilty (AID 2282669). To be noted: HepG2 microtubule cytoskeleton imaging, actives raise or lower the signal. The procedure, abridged: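 HepG2 cells exposed 1 h to 0.39–200 uM compound (0.5% DMSO, duplicates), then formaldehyde-fixed, permeabilized and immunostained for alpha-tubulin with Hoechst nuclei. Imaged by ArrayScan high-content analysis; bidirectional fit versus DMSO.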

Test [5] can be described thus: APR_HepG2_p53Act_1hr: Apredica 1-hour HepG2 Assay for p53 Activation (AID 2282671). The note with it: high-content imaging, actives raise or lower the signal. The procedure, abridged: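 HepG2 cells treated 1 h with compound at 0.39–200 uM (10 concentrations, duplicate) in 0.5% DMSO. Formaldehyde-fixed, permeabilised cells immunostained for p53 with Hoechst 33342; high-content imaging, bidirectional fit versus DMSO.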

The nature of test [6]: APR_HepG2_MitoticArrest_1hr: Apredica 1-hour HepG2 Assay for Mitotic Arrest (AID 2282672). The note with it: high-content imaging, actives raise or lower the signal. The essentials: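 HepG2 cells exposed 1 hr to compounds at 0.39–200 uM (0.5% v/v DMSO final), then fixed in 3.7% formaldehyde and immunostained for phospho-histone H3 with Hoechst 33342. Mitotic arrest scored by automated fluorescence imaging, fitted bidirectionally versus DMSO.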

A short description of test [7]: APR_HepG2_P-H2AX_1hr: Apredica 1-hour HepG2 Assay for H2AX Phosphorylation (AID 2282673). The note with it: high-content imaging, actives raise or lower the signal. The essentials:
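HepG2 dosed 1 hr at 0.39-200 uM (0.5% DMSO final), duplicate. Fixed in 3.7% formaldehyde, Triton permeabilized, immunostained for phospho-histone H2A.x (1:200) with Hoechst 33342; ArrayScan 20x imaging, bidirectional fit vs DMSO.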

A short description of test [8]: APR_HepG2_MitoMass_1hr: Apredica 1-hour HepG2 Assay for Mitochondrial Mass (AID 2282674). To be noted: high-content imaging, actives raise or lower the signal. The essentials: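 HepG2 cells dosed 1 hr with 0.39-200 uM compound (0.5% DMSO), duplicate wells. Mitochondria stained with 250 nM MitoTracker Red CMXRos for 30 min before formaldehyde fixation, imaged at 20x by ArrayScan; bidirectional fit versus DMSO.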

Test [9] is described as follows: APR_HepG2_MitoMembPot_1hr: Apredica 1-hour HepG2 Assay for Mitochondrial Membrane Potential (AID 2282675). The note with it: imaging, actives raise or lower the signal. The essentials:
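HepG2 cells dosed 1 hour with 0.39–200 uM compound in duplicate, 0.5% DMSO final. MitoTracker Red CMXRos (250 nM, 30 min) loaded before formaldehyde fixation; fluorescence quantified by high-content imaging, bidirectional fitting versus DMSO.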

Test [10] can be described thus: APR_HepG2_CellCycleArrest_24hr: Apredica 24-hour HepG2 Assay for Cell Cycle Arrest (AID 2282905).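 Further: cell cycle arrest scored as ratio of 2N to 4N nuclear DNA content.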 The note with it: imaging, actives raise or lower the signal. The procedure, abridged: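 Cell cycle arrest is scored from nuclear DNA content measured by high-content imaging of Hoechst 33342-stained HepG2 cells following 24-hour treatment at ten concentrations up to 200 uM, with DMSO as baseline.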

Test [11] is described as follows: APR_HepG2_StressKinase_1hr: Apredica 1-hour HepG2 Assay for Stress Kinase (AID 2282906). The note with it: HepG2 stress kinase (phospho-c-Jun) imaging, actives raise or lower the signal. The essentials:
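HepG2 cells dosed 0.39-200 uM (0.5% DMSO) for 1 h, then formaldehyde-fixed. Stress kinase read by phospho-c-Jun immunofluorescence using high-content imaging; bidirectional fit vs DMSO.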

Test [12] in a line: APR_HepG2_NuclearSize_24hr: Apredica 24-hour HepG2 Assay for Nuclear Size (AID 2282907). To be noted: high-content imaging, actives raise or lower the signal. The essentials:
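Compounds in DMSO (final 0.5%) were added to human HepG2 hepatoma cells at ten concentrations up to 200 uM for 24 hr. Fixed nuclei were stained with Hoechst 33342, and nuclear diameter was quantified from automated images.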

Test [13] is described as follows: APR_HepG2_CellLoss_24hr: Apredica 24-hour HepG2 Assay for Cell Loss (AID 2282908).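 On AC50: fit in both directions so a hit may be cell loss or gain.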 To be noted: high-content imaging. The essentials:
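Cell number is quantified by fluorescence imaging of Hoechst 33342-stained nuclei following dosing at 0.39–200 uM in 0.5% DMSO. Curves are fitted in both directions from the DMSO baseline.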

Test [14] in a line: APR_HepG2_MicrotubuleCSK_24hr: Apredica 24-hour HepG2 Assay for Microtubule CSK Stabilty (AID 2282909). To be noted: HepG2 microtubule cytoskeleton imaging, actives raise or lower the signal. The essentials: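 Steps: dose HepG2 for 24 h (0.39–200 uM, 0.5% DMSO); fix 30 min in 3.7% formaldehyde at room temperature; permeabilize; stain alpha-tubulin 60 min; image microtubule cytoskeleton at 20x. Signal change fitted in both directions relative to DMSO.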

A short description of test [15]: APR_HepG2_MitoticArrest_24hr: Apredica 24-hour HepG2 Assay for Mitotic Arrest (AID 2282910). To be noted: high-content imaging, actives raise or lower the signal. The procedure, abridged:
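Compounds are dosed onto HepG2 cells across ten concentrations up to 200 uM for 24 hr. Cells are then fixed in 3.7% formaldehyde, permeabilised, and labelled for phospho-histone H3 and nuclei; images are scored by cell cycle analysis and fitted bidirectionally relative to DMSO.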

Test [16] in a line: APR_HepG2_MitoMembPot_24hr: Apredica 24-hour HepG2 Assay for Mitochondrial Membrane Potential (AID 2282911). To be noted: imaging, actives raise or lower the signal. The procedure, abridged: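 Mitochondrial membrane potential imaged via MitoTracker Red CMXRos (250 nM, 30 min pre-fixation) in fixed HepG2 cells with Hoechst nuclear identification. Ten concentrations 0.39–200 uM, 24 h treatment, 0.5% DMSO; CCCP as positive control.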

The nature of test [17]: APR_HepG2_p53Act_24hr: Apredica 24-hour HepG2 Assay for p53 Activation (AID 2282913).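 Further: p53 protein immunofluorescence averaged per cell in HepG2 with Hoechst nuclei.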 The note with it: high-content imaging, actives raise or lower the signal. The procedure, abridged: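 Fluorescence imaging of formaldehyde-fixed HepG2 cells labelled for p53 and with Hoechst, 24 h after dosing (0.39–200 uM, duplicate wells, 0.5% v/v DMSO). Signal fitted in both directions relative to DMSO.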

Test [18] is described as follows: APR_HepG2_NuclearSize_1hr: Apredica 1-hour HepG2 Assay for Nuclear Size (AID 2282670). To be noted: high-content imaging, actives raise or lower the signal. The essentials:
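HepG2 cells dosed 1 hr with 0.39–200 uM compound (0.5% DMSO), formaldehyde-fixed, Hoechst 33342-stained and imaged at 20x; nuclear diameter from nuclear stain, fitted bidirectionally against DMSO.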

A short description of test [19]: APR_HepG2_CellCycleArrest_72hr: Apredica 72-hour HepG2 Assay for Cell Cycle Arrest (AID 2282914). To be noted: high-content imaging, actives raise or lower the signal. The procedure, abridged:
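Read-out: nuclear DNA content from Hoechst 33342 high-content imaging (20x, six fields/well) after 3.7% formaldehyde fixation, fitted bidirectionally against DMSO. Treatment was 72 h in HepG2, ten concentrations 0.39–200 uM, duplicate, 0.5% DMSO.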

A short description of test [20]: APR_HepG2_MitoMass_24hr: Apredica 24-hour HepG2 Assay for Mitochondrial Mass (AID 2282912). The note with it: high-content imaging, actives raise or lower the signal. The procedure, abridged: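 The liver line HepG2 was dosed in duplicate across a 0.39–200 uM series, with final DMSO held at 0.5% v/v, and harvested at 24 hr. High-content imaging measured mitochondrial dye staining.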

The term AC50 denotes the concentration giving half of the maximal activity seen. As for `CN=C=S`, the compound was classed as inactive in [1], in test [2], in test [3], in test [4], in test [5] and in test [6]. The outcome in [7], in [8], in test [9], in test [11], in test [12] and in test [13] was inactive. Also, the compound was called inactive in test [14], in test [15], in test [16] and in [17]. In [10], the half-maximal activity concentration (AC50) is 69.2 µM (active).
Turning to `CCN(CC)C(=O)C(C)Oc1cccc2ccccc12` (stereo not given), the compound was classed as inactive in [1], in test [2], in test [3], in test [4], in test [5] and in test [6]. For the same compound, the compound was classed as inactive in test [7], in test [10], in test [12], in test [13], in [14] and in [15]. The call in test [16] and in test [17] was inactive.
In the case of `CCOc1nc(F)cc2nc(S(=O)(=O)Nc3c(Cl)cccc3Cl)nn12`, the result in [1], in test [2], in test [3], in test [4], in test [18] and in test [5] was inactive. The outcome in [6], in test [7], in test [8], in [10], in [11] and in [12] was inactive. The result in [13], in test [14], in [15], in [16], in test [17] and in test [19] was inactive.
On to `CO/N=C(/C1=NOCCO1)c1ccccc1Oc1ncnc(Oc2ccccc2Cl)c1F`, for which the compound was called inactive in test [1], in test [3], in test [4], in test [18], in test [5] and in [6]. Besides, the call in test [7], in test [8], in test [9], in [10], in [11] and in [12] was inactive. The call in [13], in test [14], in test [15], in test [20] and in test [17] was inactive. In addition, the AC50 in [2] was 10.5 µM (active); in test [16], 0.309 µM (active).
Turning to `CNC(=O)Oc1cccc2ccccc12`, the compound was called inactive in [1], in [2], in test [4], in test [18], in test [5] and in [6]. Moreover, the compound was classed as inactive in test [8], in test [9], in test [10], in test [11], in test [12] and in test [14]. The outcome in test [15], in [16] and in [17] was inactive. Further, the AC50 in test [7] is 57.9 µM (active); in test [13], 50.5 µM (active).
For the compound `C=CCOC(=O)C(C)(C)OC(=O)c1cc(-n2c(=O)cc(C(F)(F)F)n(C)c2=O)ccc1Cl`, the result in [1], in [2], in [3], in test [4], in test [18] and in test [5] was inactive. The compound was called inactive in [6], in [7], in [10], in test [11], in test [12] and in test [13]. Further, the outcome in test [14], in test [15], in [16], in test [20], in test [17] and in [19] was inactive.
Take `CC1(C)C(C(=O)OC(C#N)c2cccc(Oc3ccccc3)c2)C1(C)C` (stereo not given): the compound was called inactive in test [1], in test [2], in test [3], in test [4], in test [18] and in test [5]. The result in test [6], in [7], in test [8], in test [10], in [11] and in test [12] was inactive. Further, the compound was called inactive in test [13], in test [14], in test [15], in test [16] and in test [17].
